Experimental data: ChEMBL document CHEMBL3433997, “St. Jude Leishmania screening dataset” (2016)

What was measured:
Type in all cases: functional
[1] = target: Solute carrier family 2, facilitated glucose transporter member 1 (Homo sapiens) (UniProt P11166); assay: ST_JUDE_LEISH: Cytotoxicity at 2uM final concentration against transgenic Leishmania Mexicana promastigotes LmGLUT1 that are glucose transport deficient and complemented with the human glucose transporter GLUT1. Activity is measured by DNA content using SYBR green in vitro
Chain of Solute carrier family 2, facilitated glucose transporter member 1 (Homo sapiens) (P11166 whole entry): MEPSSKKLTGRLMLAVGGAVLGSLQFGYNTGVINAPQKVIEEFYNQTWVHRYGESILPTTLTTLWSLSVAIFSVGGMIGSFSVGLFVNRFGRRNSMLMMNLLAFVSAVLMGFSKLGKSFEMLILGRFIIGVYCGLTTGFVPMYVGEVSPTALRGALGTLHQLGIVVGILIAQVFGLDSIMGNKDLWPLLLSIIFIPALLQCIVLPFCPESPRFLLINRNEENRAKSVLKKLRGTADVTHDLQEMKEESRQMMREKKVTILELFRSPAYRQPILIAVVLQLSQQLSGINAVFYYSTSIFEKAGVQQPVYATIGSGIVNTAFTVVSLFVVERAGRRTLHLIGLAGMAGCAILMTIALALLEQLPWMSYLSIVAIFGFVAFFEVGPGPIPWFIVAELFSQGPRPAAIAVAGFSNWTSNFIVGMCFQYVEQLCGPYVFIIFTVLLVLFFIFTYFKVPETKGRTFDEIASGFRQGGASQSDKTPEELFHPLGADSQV

[2] = target: Hexose transporter 1 (Plasmodium falciparum) (UniProt O97467); assay: ST_JUDE_LEISH: Cytotoxicity at 2uM final concentration against transgenic Leishmania Mexicana promastigotes LmPfHT that are glucose transport deficient and complemented with the Plasmodium falciparum hexose transporter. Activity is measured by DNA content using SYBR green in vitro
[3] = target: Glucose transporter (Leishmania mexicana) (UniProt O61059); assay: ST_JUDE_LEISH: Cytotoxicity at 2uM final concentration against transgenic Leishmania Mexicana promastigotes LmGT2 that are glucose transport deficient and complemented with the L. Mexicana glucose transporter 2. Activity is measured by DNA content using SYBR green in vitro

In the case of `COc1ccc(C(=O)Nc2ccc(Nc3nc(C)cc(N(C)C)n3)cc2)c(OC)c1`, the inhibition [1] is reported as 5.81%, the inhibition [2] is reported as 6.65% and the inhibition [3] is reported as 5.62%.

`O=C(Nc1ccc(-c2ccccc2)cc1)Nc1cccc(Cn2nc(Cl)c(N3CCNCC3)cc2=O)c1` showed an inhibition [1] of 0.77%, an inhibition [2] of 2.24% and an inhibition [3] of 4.62%.

With `CCCCCCNc1cc(C)nc2ccc(OC)cc12` the inhibition [1] was 11.1%, the inhibition [2] was 11.4% and the inhibition [3] was 4.54%.

`CC(CNCc1cn(Cc2cc(Br)cc(Br)c2)c2ccccc12)CNc1cc(=O)c2ccccc2[nH]1` (stereo unspecified) was tested, and the inhibition [1] was 0.59%, the inhibition [2] was 1.26% and the inhibition [3] was 1.07%.

In the case of `COc1ccc(-c2cccc(NC(=O)c3ccc(Cl)cc3)c2)cc1CN1CCC(O)CC1`, the inhibition [1] is reported as 5.4%, the inhibition [2] is reported as 0.09% and the inhibition [3] is reported as 1.8%.

`COc1cc(-n2c(CN3CCCC3)nc3cc(-c4ccc(Cl)cc4)sc3c2=O)ccc1OCCN1CCCC1` showed an inhibition [1] of 2.99%, an inhibition [2] of 2.69% and an inhibition [3] of 0.37%.

Compound `Cc1cccc2nc(-c3cccc(-c4ccc(NC(=O)NC5CC5c5ccccc5)cc4)c3)[nH]c12` (stereo unspecified) has an inhibition [1] of 6.4%, an inhibition [2] of 3.69% and an inhibition [3] of 5.64%.

In the case of `C#CCCOc1ccc2ccccc2c1CNCCCCCCNCc1c(OCCC#C)ccc2ccccc12`, the inhibition [1] is reported as -1.76%, the inhibition [2] is reported as 3.36% and the inhibition [3] is reported as -0.13%.

`C=CCc1cc(OC)ccc1OCCCOc1c(C)nc(N)nc1N` was tested, and the inhibition [1] was 78.2%, the inhibition [2] was 77.6% and the inhibition [3] was 65.3%.

`CC(C)Nc1nc(NCCc2c[nH]cn2)nc(NCc2cccc3ccccc23)n1` showed an inhibition [1] of -1.11%, an inhibition [2] of -0.07% and an inhibition [3] of -2.34%.

For `O=C(Cc1cccc(Cl)c1)Nc1cccc(-c2c[nH]c3nc(Nc4cccc(OCc5ccccc5)c4)ncc23)c1`, the inhibition [1] was 6.67%, the inhibition [2] was 6.61% and the inhibition [3] was 5.74%.

Compound `CCCCNc1ccc(C(=O)NC2CCN(C[C@H](O)c3ccnc4ccc(OC)cc34)CC2)cc1` has an inhibition [1] of 9.46%, an inhibition [2] of 11.8% and an inhibition [3] of 3.39%.
